IL1B secr inh: inhibitors of inflammasome signaling (IL-1 beta secretion) | THP-1 LPS/ATP IL-1B secretion, AlphaLISA, 16 h; active compounds read low | activity change, % at 57.5 µM | 4.7% of 360,000 active | AID 743279; in the data active = activity change below about -50%; inconclusive = mostly about -30% to -49%
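Secreted IL-1B measured by AlphaLISA bead assay after 16 h compound exposure of THP-1 cells; compounds (final up to 57.5 uM) added 1 h before LPS (250 ng/mL) and ATP (1.25 mM) stimulation; lower signal means less secretion.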
HT1080 IDH1KD tx: HT-1080 IDH1 knockdown cell toxicity (counter line) | HT-1080 IDH1 knockdown viability, ATP luminescence, 48 h | Potency, µM (series often up to 46.1 µM), inactives show at the top dose activity, negative = toxicity, usual class: cytotoxic | 2% of 360,000 active;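 note: potency is the fitted concentration of half-maximal effect; 0% = DMSO wells and -100% = cell-free medium wells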
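CellTiter-Glo luminescence after 48 h compound exposure at 37 degrees C of IDH1-knockdown HT-1080 cells in 5% FBS RPMI. %Activity scaled between DMSO wells and cell-free media wells, with curves fitted and assigned curve classes.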
TDP1 cell noCPT: qHTS for Inhibitors of human tyrosyl-DNA phosphodiesterase 1 (TDP1): qHTS in cells in absence of CPT. DT40 Tdp1-/- hTDP1 cells, no CPT, ATP luminescence, 48 h. Potency, µM (highest dose often 46.2 µM), for inactives: at the top dose activity change, negative = growth inhibition, usual class: inhibitors. 15% of 420,000 active. AID 686978, 2013; note: potency is the fitted concentration of half-maximal effect; nearly all actives have a fitted effect of over 55% in size
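Growth of hTDP1-complemented DT40 Tdp1-knockout cells is measured by ATP luminescence after at least 48 hr compound exposure at 37 °C, with DMSO substituting for the 20 nM CPT used in the parallel screen.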
TDP1 cell CPT: DT40-hTDP1 cell growth loss with CPT; AID 686979; 12% of 420,000 active; Potency, µM (top dose mostly 46.2 µM), for the others: at the highest dose activity change, negative = growth inhibition, usual class: inhibitors; chicken DT40 Tdp1-/-;hTDP1 cells + 20 nM CPT, ATP luminescence, 48 h; note: potency is the fitted concentration of half-maximal effect; nearly all actives have a fitted effect of over 55% in size
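Cell growth measured by CellTiter-Glo luminescence after a minimum 48 h, 37 C compound exposure with 20 nM CPT in Tdp1-knockout DT40 cells stably expressing hTDP1, seeded 400/well; qHTS titration format.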
HT1080-NT tox: kills 2HG-producing HT-1080-NT fibrosarcoma cells; HT-1080-NT fibrosarcoma viability, CellTiter-Glo ATP luminescence, 48 h; Potency, µM (highest dose often 46.1 µM), inactives show top-dose activity, negative = less viability, usual class: cytotoxic; 1.6% of 360,000 active; AID 686970;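 note: NT is the 2HG producing partner of a matched IDH1 knockdown line; potency is the fitted concentration of half-maximal effect; 0% = DMSO-treated cells and -100% = media-only wells without cells; nearly all actives have a fitted effect of over 55% in size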
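Compounds were tested in concentration-response format on HT-1080-NT cells for 48 hours at 37 degrees C. Cell viability came from CellTiter-Glo luminescence; curves were classified by r2, response magnitude and activity.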
* marks the source's active call; other numbers are inactive results; ? = inconclusive; · = no result shown; [ ] = another dose, or the depositor's remark. Compounds with a hit are over-represented: about 19% of the library has one in this group of screens. Unless noted, calls come from the whole dose curve; as a rule, active = well fitted curve in the direction sought with a large enough effect; inconclusive = small, poorly fitted or top-dose-only effect, or another doubt; inactive = no such curve, though single readings can be large; an effect the other way counts as inactive or inconclusive. Unless noted, % is set by controls: 0 for no effect and ±100 for the full control effect.

SMILES	IL1B secr inh	HT1080 IDH1KD tx	TDP1 cell noCPT	TDP1 cell CPT	HT1080-NT tox
CCOc1ccc(S(=O)(=O)NCCCN2CCOCC2)cc1	1	22%	-6%	3%	-7%
Cc1cc(NC(=O)c2ccc(-c3ccc(Br)cc3)o2)cc(-c2nc3ncccc3o2)c1O	·	·	-15%	-23%	·
CCOc1ccccc1CNC(=O)CSc1n[nH]c(-c2ccccc2Cl)n1	·	·	23µM*	13µM*	·
CC1(c2ccc(Cl)cc2)NC(=O)N(CC(=O)N2CCCC2)C1=O (centres undefined)	12	9%	-7%	1%	3%
COc1ccc(NC(=O)[C@@H]2CCCN2C(=O)[C@@H]2Cc3ccccc3CN2C(=O)OC(C)(C)C)cc1	-2	?	23µM*	-22%	-19%
CCn1c(=O)c2sccc2n2c(CCC(=O)N3CCN(c4ccc(C(C)=O)cc4)CC3)nnc12	·	·	-16%	3%	·
CCCNC(=O)N1CCC(c2nc3ccccc3s2)CC1	29	0%	5%	-18%	-1%
c1ccc(-c2nc(-c3ccco3)cs2)nc1	-8	3%	16µM*	15µM*	-5%
CN(C)c1ccc(-c2nnn(CC(=O)Nc3ccccc3N3CCOCC3)n2)cc1	-77*	0%	?	?	10%
N#CCN1CCN(CC(=O)Nc2cccc3ccccc23)CC1	1	4%	-25%	-8%	8%
CCN(CC)C(=O)COc1ccc(C=O)cc1OC	6	12%	2%	21%	13%
COc1ccc(OC)c(C(=O)CN2C(=O)N(c3ccc(C)cc3)S(=O)(=O)c3ccccc32)c1	·	·	-24%	-12%	·
O=C(Nc1ccc(Cl)cc1)N1CCN(Cc2ccc3c(c2)OCO3)CC1	0	-22%	-22%	-13%	-5%
Cn1c(-c2ccccc2)cnc1NCc1cccc([N+](=O)[O-])c1	?	7%	?	?	9%
COc1ccccc1-n1cnc2cc(NCc3ccco3)ccc21	-4	?	1.3µM*	1.5µM*	5.2µM*
CC1CCN(CCCNC(=O)CCc2nnc3n(CCc4ccccc4)c(=O)c4ccccc4n23)CC1	?	29%	16µM*	?	3%
Cc1ccccc1OCC(=O)Nc1ccc2nc(SCC(=O)N3CCOCC3)sc2c1	·	·	5.8µM*	?	·
Cc1ccc(-n2nc3c(=O)n(C(C)C(=O)NCc4ccccc4Cl)nc(C)c3c2C)cc1 (centres undefined)	-3	-8%	?	?	-4%
O=C(C1=C[C@H](c2ccc(C(F)(F)F)cc2)C[C@H](OCCCCO)O1)N1CCN(Cc2ccc3c(c2)OCO3)CC1	-67*	?	?	?	-25%
Cc1cc(/C=N\NC(=O)c2cccs2)c(C)n1-c1ccc2ncccc2c1	-17	-30%	10µM*	13µM*	-24%
CC(=O)Nc1cccc(OCC(=O)Nc2cccc(S(=O)(=O)N3CCCC3)c2)c1	11	-2%	21µM*	21µM*	-6%
COc1ccc(Cl)cc1C(=O)Nc1ccccc1N1CCCCC1	33	0%	29µM*	18µM*	-9%
COc1ccc(CCNC(=O)CCCn2c(=O)c3ccccc3n(Cc3ccccc3C)c2=O)cc1OC	·	·	-2%	-24%	·
CS(=O)(=O)N(Cc1ccccc1)c1ccc(C(=O)N2CCN(c3cccc(Cl)c3)CC2)cc1	?	?	14µM*	11µM*	?
CN1CCN(CCCNc2nc3ccccc3c3nc(-c4ccccc4)nn23)CC1	-7	24%	13µM*	?	11%
SMILES	IL1B secr inh	HT1080 IDH1KD tx	TDP1 cell noCPT	TDP1 cell CPT	HT1080-NT tox
CCOC(=O)c1c(CSc2ccccc2)n(C)c2cc(Br)c(OC)c(O)c12	-27	3%	?	?	-1%
O=C(ONC1=NCCCCC1)c1c(F)cccc1F	-8	-8%	?	16µM*	-21%
O=S1(=O)N[C@H](Cc2ccccc2)COc2cc(N3CCN(Cc4ccccc4F)CC3)ccc21	39	-3%	16µM*	?	6%
C=CCn1c2ccccc2c2nnc(SCCN3CCOCC3)nc21	-71*	-3%	?	-26%	0%
COc1ccc(-c2nc(-c3ccccc3)c(-c3ccc(O)cc3)[nH]2)cc1	·	·	8.2µM*	13µM*	·
CSc1ncccc1C(=O)NC1CC(C)(C)Cc2c1cnn2-c1ccccc1C (centres undefined)	-2	16%	?	23µM*	0%
CC(=O)N1C(=O)C2(C(C#N)=C(N)Oc3c2c(C)nn3-c2ccccc2)c2ccccc21 (centres undefined)	31	-3%	?	23µM*	-7%
CCCCCCCOc1ccc(C2CC(=O)N(C)C2=O)cc1 (centres undefined)	-76*	-19%	?	-2%	-9%
CCCCc1c(C)nc2nc(SCc3ccc(Cl)cc3)[nH]n2c1=O	-3	0%	?	-12%	9%
O=C(NCc1ccc(F)cc1)c1cc(C2CCCCN2C(=O)OCCF)on1 (centres undefined)	-3	10%	?	?	5%

Screening results deposited in PubChem BioAssay by National Center for Advancing Translational Sciences (NCATS).
